The record followed here is PubChem BioAssay.

Each structure is given as a SMILES string. Records with an inconclusive call do not appear. Active and inactive are the calls of the source.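 The calls were made as follows, unless noted: active = GFP signal, as percent of the solvent control, above the screen mean plus 3 SD, about 149; inconclusive = no reading because the compound's own fluorescence upset strain identification; inactive = the rest.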

Test [1] in a line: rapamycin-like changes in RPL19A-GFP expression – cell-based, S. cerevisiae, multiplex flow cytometry, primary screen (AID 1862; in the data active = percent of DMSO control GFP below about 86%;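 also: lower values mimic rapamycin by blocking the RPL19A rise seen in DMSO cells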). The note with it: S. cerevisiae RPL19A-GFP strain, flow cytometry fluorescence, 3 h; at 10 µM; stronger effect = lower value. In general terms: In flow cytometry, cells or beads pass a laser one at a time.
Test [2] is described as follows: TOR pathway GLN3 branch reporter MEP2-GFP changes – S. cerevisiae, multiplex flow cytometry, primary screen (AID 1867;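 active = GFP response, as percent of the DMSO control, above the screen-wide mean plus 3 SD, about 139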;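 also: median GFP channel fluorescence of barcode-gated MEP2-GFP cells measured by flow cytometry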). The following applies: S. cerevisiae MEP2-GFP strain, 3 h, at 10 µM, stronger effect = higher value, 100% means same as DMSO wells.
Test [3] in a line: TOR pathway RTG branch CIT2 reporter changes – S. cerevisiae, GFP fusion, multiplex flow cytometry, primary screen (AID 1870;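 active = percent response above a set limit, the screen-wide mean plus 3 SD, cut at about 130% in these data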;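 also: barcoded CIT2-GFP strain pooled with four other GFP strains with rapamycin as positive control; median GFP fluorescence per well over plate mean of DMSO wells so 100% = DMSO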). The note with it: S. cerevisiae CIT2-GFP expression, 3 h, at 10 µM, stronger effect = higher value.
Test [4] can be described thus: TOR pathway LAP4-GFP level changes – S. cerevisiae, multiplex flow cytometry, primary screen (AID 1873). The note with it: S. cerevisiae LAP4-GFP expression, 3 h, at 10 µM, stronger effect = higher value.
Test [5] is described as follows: yeast AGP1-GFP level changes, GLN3 branch – cell-based, multiplex flow cytometry, S. cerevisiae, primary screen (AID 1887;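 active = GFP signal above the screen-wide mean plus 3 SD, that is over about 124.5% of the solvent control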;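 also: AGP1-GFP fusion strain of S. cerevisiae within a five-strain barcoded multiplex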). The following applies: 3 h, at 10 µM, stronger effect = higher value.
Test [6] in a line: reduced mouse 2C T cell binding to pMHC/ICAM-1 vesicles – MLPCN validation set, flow cytometry, LFA-1/ICAM-1 modulator project, pilot screen (AID 2523;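 active = response below a set limit, under 55% cells CD8-positive and vesicle-bound, and CD8 cells' 90th-percentile brightness under 279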;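 as to vesicle binding response: mean PE anti-B7-1 fluorescence of CD8+ cells relative to row control; 100% = QL9-loaded vesicles with DMSO vehicle in the same plate row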). The following applies: 2C mouse CD8+ T cells, at 7 µM, stronger effect = lower value; double positive events: measured here: CD8+/vesicle+ event percentage.
Test [7] concerns the target Integrin beta-1 (Homo sapiens) + Integrin alpha-4 (Homo sapiens) (UniProt P13612+P05556). As to the kind of experiment: alpha4beta1 integrin LIBS antibody binding reduction – U937 cells, HUTS-21 mAb, flow cytometry, validation set, VLA-4 allosteric modulator project, pilot screen (AID 2674;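 active = inhibition above 50%, about 3 SD of the validation set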;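 also: antibody binding induced by the VLA-4 ligand LDV present at three times its Kd; 0% = LDV ligand with antibody and no compound and 100% = antibody without LDV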). The following applies: HUTS-21 LIBS mAb binding, at 6.7 µM, stronger effect = higher value, binding induced by LDV ligand.

Test [8] in a line: calorie-restriction mimetic ROS inhibitors, yeast – validation compound set, pilot screen (AID 2706;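 active = superoxide response below 65% of plate, a cut near 3 SD across the whole screen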;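 also: yeast exposed to compound for one week at 30 degrees C before staining; 100% = mean of all compound wells on the same plate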). The note with it: S. cerevisiae aging, superoxide DHE fluorescence; at 10 µM; stronger effect = lower value.
Test [9] has as its target Beta-adrenergic receptor kinase 1 (Homo sapiens) (UniProt P25098). Briefly: GRK2 binders displacing RNA aptamer, biochemical, validation, human GRK2, bead flow cytometry (AID 488806;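 active = aptamer binding inhibition above 30%, about 3 SD of noise from non-fluorescent compounds; inactive = inhibition at or below 30%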). The note with it: bead-bound GRK2, FAM-aptamer displacement, at 10 µM, stronger effect = higher value.
In test [10] the target is Beta-2 adrenergic receptor (Homo sapiens) (UniProt P07550). Briefly: agonist-induced loss of surface beta2AR – cell-based, FAP fluorogen, flow cytometry, validation set, pilot screen (AID 504459;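 active = percent response above 42, roughly 3 SD of non-fluorescent test compounds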;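 also: agonist-driven loss of surface beta2AR via internalization measured by FAP dye flow cytometry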). The following applies: Am2.2-beta2AR cells, at 10 µM, stronger effect = higher value.
Chain of Beta-2 adrenergic receptor (Homo sapiens) (P07550 whole entry, looked up): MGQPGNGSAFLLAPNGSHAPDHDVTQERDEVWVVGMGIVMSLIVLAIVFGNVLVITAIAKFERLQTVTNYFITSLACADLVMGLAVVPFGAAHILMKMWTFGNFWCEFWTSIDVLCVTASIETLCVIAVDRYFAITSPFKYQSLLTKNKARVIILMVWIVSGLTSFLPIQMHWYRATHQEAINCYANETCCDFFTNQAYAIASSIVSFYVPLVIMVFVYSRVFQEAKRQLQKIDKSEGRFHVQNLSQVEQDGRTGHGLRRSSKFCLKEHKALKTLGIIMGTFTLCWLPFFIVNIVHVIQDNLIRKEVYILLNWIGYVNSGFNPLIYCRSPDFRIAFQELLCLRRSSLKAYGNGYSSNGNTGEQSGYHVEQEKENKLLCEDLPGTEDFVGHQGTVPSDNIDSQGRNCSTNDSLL
Test [11] addresses AP-2 complex subunit beta (Homo sapiens) (UniProt P63010). As to the kind of experiment: beta-arrestin/AP2 interaction blockers – biochemical, validation set, GST-AP2 beads, flow cytometry, pilot screen (AID 504541;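 active = inhibition above 54%, about 3 SD of non-fluorescent compounds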;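 also: AP2 carries R879A mutation and is captured from E. coli lysate; bead-bound FITC arrestin peptide fluorescence measuring arrestin peptide binding to AP2; 0% = DMSO wells and 100% = excess unlabeled arrestin peptide control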). The note with it: FITC arrestin peptide, at 10 µM, stronger effect = higher value, AP2 beta2 appendage fragment, R879A mutant.
The nature of test [12]: cytosolic pH regulators acting via V-ATPase – S. cerevisiae, pHLuorin, HTS validation (AID 504600; in the data active = response above about 15%;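 also: plate controls were DMSO for no effect and reference compound for full effect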). The note with it: V-ATPase proton transport, at 10 µM, stronger effect = higher value.
Test [13] has as its system anti-desmoglein-3 scFv antibody binding to human DSG3. As to the kind of experiment: blockers of pathogenic pemphigus antibody–desmoglein-3 binding – biochemical, validation compound set, bead-based, flow cytometry, pilot screen (AID 588368;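 active = binding below the plate cutoff, the plate median minus 3 SD, with a reading above zero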;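 also: signal is the median channel fluorescence of bead-bound GFP antibody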). The following applies: Protein G beads, DSG3-Fc, scFv-GFP binding, at 10 µM, stronger effect = lower value.
Test [14] is described as follows: Nile Red efflux blockade in pump-expressing yeast – validation compound set, multiplex, phenotypic, pilot screen (AID 588506;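 active = efflux inhibition above 0.42, the validation set average plus 4 SD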;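 also: Nile Red retained in cells so higher fluorescence means more efflux inhibition; 0 = negative control wells and 1 = enniatin B 25 µM full block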). The following applies: S. cerevisiae pump-expressing triplex, Nile Red efflux flow cytometry; at 10 µM; stronger effect = higher value; the pumps come from Candida albicans.
Test [15] deals with ATP-binding cassette sub-family B member 6 (Homo sapiens) (UniProt Q9NP58). As to the kind of experiment: blockers of ABCB6-driven porphyrin uptake – K562-ABCB6 cells, flow cytometry, validation set, pilot screen (AID 588550;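 active = inhibition above the screen-wide mean plus 3 SD, about 51%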;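 also: 0% = DMSO wells and 100% = benzethonium chloride 70 µM positive control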). The following applies: K562-ABCB6 porphyrin accumulation, 1 h, at 10 µM, stronger effect = higher value.
Chain of ATP-binding cassette sub-family B member 6 (Homo sapiens) (Q9NP58 whole entry, looked up): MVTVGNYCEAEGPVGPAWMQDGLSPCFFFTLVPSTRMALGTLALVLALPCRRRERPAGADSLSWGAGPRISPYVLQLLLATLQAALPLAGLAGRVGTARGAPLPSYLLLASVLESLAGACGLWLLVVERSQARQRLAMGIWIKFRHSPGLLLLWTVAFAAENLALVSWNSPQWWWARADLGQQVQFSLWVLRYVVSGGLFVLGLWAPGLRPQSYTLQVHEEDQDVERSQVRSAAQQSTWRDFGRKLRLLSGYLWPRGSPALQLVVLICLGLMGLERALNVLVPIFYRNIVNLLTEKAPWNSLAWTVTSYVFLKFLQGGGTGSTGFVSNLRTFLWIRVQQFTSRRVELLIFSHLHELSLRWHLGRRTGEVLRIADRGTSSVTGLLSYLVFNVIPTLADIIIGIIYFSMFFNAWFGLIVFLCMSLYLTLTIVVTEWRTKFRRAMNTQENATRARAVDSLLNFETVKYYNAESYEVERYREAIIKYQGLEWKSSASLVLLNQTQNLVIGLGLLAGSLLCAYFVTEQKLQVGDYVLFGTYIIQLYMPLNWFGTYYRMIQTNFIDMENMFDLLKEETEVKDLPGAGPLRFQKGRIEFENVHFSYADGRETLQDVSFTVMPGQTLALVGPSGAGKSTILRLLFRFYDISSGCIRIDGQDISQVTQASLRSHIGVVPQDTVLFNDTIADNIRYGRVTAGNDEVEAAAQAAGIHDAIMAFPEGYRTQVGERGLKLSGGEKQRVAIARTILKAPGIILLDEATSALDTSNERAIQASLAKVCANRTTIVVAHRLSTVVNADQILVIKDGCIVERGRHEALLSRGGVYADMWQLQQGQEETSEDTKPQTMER
A short description of test [16]: AML differentiation inducers, ER-HoxA9 marrow cells – cell-based, GFP/MAC1 double positive, flow cytometry, validation set, primary screen (AID 588685;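 active = differentiation response of at least 50%, scaled between solvent and reference control, from cells with both markers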;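 also: compound exposure lasts four days before antibody staining and flow analysis; 0% = DMSO wells and 100% = 5 µM fulvestrant positive control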). The following applies: stronger effect = higher value, normalized: vehicle 0, fulvestrant 100.

As usually defined, the inhibition is the change of the read-out against control, counted positive when it falls.

Chain of AP-2 complex subunit beta (Homo sapiens) (P63010 whole entry, looked up, the tested form may be a part, one chain of several): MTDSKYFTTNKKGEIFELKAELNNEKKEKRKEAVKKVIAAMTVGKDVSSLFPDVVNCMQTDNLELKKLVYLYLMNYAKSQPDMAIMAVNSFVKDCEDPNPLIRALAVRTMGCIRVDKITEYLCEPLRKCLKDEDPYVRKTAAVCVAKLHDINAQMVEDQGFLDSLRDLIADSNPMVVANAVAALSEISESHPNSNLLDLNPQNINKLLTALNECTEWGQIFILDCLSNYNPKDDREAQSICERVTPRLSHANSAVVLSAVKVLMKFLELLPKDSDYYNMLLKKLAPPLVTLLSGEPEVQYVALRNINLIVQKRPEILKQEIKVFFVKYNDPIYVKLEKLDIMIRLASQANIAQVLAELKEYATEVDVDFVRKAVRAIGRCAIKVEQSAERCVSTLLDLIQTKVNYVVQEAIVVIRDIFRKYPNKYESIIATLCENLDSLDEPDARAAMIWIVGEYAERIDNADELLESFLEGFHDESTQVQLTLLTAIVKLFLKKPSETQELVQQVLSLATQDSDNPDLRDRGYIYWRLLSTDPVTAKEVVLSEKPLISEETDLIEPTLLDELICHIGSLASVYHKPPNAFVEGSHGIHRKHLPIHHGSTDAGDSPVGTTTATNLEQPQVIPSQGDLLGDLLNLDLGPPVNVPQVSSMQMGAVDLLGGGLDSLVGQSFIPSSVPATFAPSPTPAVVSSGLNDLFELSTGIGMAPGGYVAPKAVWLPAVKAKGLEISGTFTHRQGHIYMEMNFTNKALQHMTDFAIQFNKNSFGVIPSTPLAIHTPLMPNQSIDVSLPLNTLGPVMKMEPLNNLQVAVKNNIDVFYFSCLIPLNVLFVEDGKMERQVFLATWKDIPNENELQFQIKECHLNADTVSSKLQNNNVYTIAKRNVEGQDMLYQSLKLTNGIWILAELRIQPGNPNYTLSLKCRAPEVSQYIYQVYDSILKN
Chain of Beta-adrenergic receptor kinase 1 (Homo sapiens) (P25098 whole entry, looked up): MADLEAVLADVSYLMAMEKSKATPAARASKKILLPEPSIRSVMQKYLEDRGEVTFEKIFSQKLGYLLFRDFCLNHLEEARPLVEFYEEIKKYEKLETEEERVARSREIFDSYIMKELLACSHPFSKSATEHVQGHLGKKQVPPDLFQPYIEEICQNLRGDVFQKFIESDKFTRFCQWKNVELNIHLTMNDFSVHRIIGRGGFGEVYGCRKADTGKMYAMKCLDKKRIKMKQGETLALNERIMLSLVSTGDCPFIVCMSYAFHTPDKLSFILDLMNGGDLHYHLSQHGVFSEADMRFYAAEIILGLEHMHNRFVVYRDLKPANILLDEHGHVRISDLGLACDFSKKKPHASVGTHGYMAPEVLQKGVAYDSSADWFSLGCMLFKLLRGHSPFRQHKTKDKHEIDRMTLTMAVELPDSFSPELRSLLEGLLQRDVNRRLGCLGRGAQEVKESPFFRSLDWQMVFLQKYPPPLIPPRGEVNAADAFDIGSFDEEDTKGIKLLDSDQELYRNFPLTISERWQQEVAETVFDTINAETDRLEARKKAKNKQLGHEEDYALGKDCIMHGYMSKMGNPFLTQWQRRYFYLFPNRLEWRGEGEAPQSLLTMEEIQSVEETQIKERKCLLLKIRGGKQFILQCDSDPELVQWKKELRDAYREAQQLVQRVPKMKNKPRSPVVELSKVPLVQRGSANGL
Chain of Integrin beta-1 (Homo sapiens) + Integrin alpha-4 (Homo sapiens) (P05556 whole entry, looked up): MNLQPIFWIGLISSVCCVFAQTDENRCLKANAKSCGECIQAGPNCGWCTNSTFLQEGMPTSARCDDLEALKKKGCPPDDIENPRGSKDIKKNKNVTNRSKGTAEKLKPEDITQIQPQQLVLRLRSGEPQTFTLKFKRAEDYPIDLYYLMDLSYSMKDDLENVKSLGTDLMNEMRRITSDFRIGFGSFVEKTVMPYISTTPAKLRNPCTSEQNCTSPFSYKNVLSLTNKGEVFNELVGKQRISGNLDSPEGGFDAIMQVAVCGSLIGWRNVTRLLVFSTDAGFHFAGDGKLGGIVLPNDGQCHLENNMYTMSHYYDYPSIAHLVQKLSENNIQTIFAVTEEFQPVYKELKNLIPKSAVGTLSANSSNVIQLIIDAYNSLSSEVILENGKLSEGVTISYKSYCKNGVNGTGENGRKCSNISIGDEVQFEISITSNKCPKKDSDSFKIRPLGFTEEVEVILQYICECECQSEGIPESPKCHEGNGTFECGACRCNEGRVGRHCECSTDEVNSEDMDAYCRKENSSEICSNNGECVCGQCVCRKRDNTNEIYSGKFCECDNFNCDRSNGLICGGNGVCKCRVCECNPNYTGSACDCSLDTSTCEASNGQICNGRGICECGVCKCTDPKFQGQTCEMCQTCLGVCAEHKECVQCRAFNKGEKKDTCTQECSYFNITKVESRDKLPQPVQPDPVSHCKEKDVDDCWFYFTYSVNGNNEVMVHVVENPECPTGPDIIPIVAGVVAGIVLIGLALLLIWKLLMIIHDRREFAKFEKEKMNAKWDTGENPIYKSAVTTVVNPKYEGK
Chain of Integrin beta-1 (Homo sapiens) + Integrin alpha-4 (Homo sapiens) (P13612 whole entry, looked up): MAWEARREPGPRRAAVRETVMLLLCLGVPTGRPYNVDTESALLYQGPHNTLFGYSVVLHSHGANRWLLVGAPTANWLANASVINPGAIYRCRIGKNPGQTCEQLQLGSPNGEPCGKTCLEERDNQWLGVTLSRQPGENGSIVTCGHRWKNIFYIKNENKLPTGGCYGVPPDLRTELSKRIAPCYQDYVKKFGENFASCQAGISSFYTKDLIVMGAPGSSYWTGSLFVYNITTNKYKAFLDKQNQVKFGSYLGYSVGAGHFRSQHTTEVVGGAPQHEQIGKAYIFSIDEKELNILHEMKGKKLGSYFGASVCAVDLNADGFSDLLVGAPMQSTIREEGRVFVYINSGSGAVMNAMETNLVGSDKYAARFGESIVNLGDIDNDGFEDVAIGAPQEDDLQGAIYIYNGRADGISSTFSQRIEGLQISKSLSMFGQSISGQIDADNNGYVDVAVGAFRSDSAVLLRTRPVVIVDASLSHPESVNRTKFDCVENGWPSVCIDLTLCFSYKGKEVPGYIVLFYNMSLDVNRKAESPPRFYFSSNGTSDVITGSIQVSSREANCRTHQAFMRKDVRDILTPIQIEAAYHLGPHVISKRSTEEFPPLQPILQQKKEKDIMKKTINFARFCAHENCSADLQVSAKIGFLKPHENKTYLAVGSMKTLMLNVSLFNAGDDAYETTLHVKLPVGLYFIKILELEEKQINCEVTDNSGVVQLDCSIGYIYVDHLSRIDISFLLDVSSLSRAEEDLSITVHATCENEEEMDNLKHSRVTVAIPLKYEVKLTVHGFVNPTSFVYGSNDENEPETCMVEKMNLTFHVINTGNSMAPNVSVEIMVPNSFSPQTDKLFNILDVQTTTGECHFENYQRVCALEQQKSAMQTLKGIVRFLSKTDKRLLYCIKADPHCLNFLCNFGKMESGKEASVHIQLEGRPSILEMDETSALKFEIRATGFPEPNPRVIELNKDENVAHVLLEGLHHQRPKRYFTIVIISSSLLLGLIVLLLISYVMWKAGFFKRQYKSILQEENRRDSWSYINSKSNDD

For `COc1ccccc1/C=C/C(=O)c1c2c(c(C)[nH]c1=O)CCCC2`, the percent of DMSO control GFP in test [1] was 97.8% (inactive). The figures for the GFP response vs DMSO in test [2] and in test [4] were 96.6% (inactive) and 104% (inactive), respectively. Moreover, the percent response of DMSO control in [3] is 96.4% (inactive). For the same compound, in test [5], the GFP response, % of DMSO is 114% (inactive). The compound further came in with a double positive events in test [6] of 65.9%. Further, the vesicle binding response in test [6] was 192% (inactive). In addition, the inhibition in test [7] is 17.6% (inactive); in test [11], 1.34% (inactive); in test [15], 4% (inactive). Further, the superoxide response (% of plate) in test [8] is 107% (inactive). The aptamer binding inhibition in test [9] is 8% (inactive). In addition, the response in test [10] was -4.6% (inactive); in test [12], 17.4% (active). Besides, the binding (% of control) in test [13] is 106% (inactive). In addition, the efflux inhibition (fraction of control) in [14] is -0.13 (inactive). The differentiation response in test [16] is 15.7% (inactive).

For the compound `COc1cc(C=NCC2OCCc3ccccc32)cc(OC)c1` (stereo not given), in test [1], the percent of DMSO control GFP is 99% (inactive). In addition, the GFP response vs DMSO in test [2] is 105% (inactive); in [4], 117% (inactive). The percent response of DMSO control in test [3] is 95.8% (inactive). Besides, the GFP response, % of DMSO in [5] was 100% (inactive). This compound also registered a double positive events in test [6] of 57.8%. Also, in test [6], the vesicle binding response was 136% (inactive). Further, the inhibition in test [7] was -1.79% (inactive); in [11], 17.8% (inactive); in [15], -47% (inactive). In addition, the superoxide response (% of plate) in test [8] is 101% (inactive). Further, in test [9], the aptamer binding inhibition was 4% (inactive). Also, the response in [10] is 4.4% (inactive); in test [12], 1.44% (inactive). Also, the binding (% of control) in test [13] is 103% (inactive). In addition, the efflux inhibition (fraction of control) in test [14] is -0.46 (inactive). In addition, the differentiation response in [16] is -7.2% (inactive).

Take `Oc1[nH]c2ccccc2c1C1=NCCCC1`: in [1], the percent of DMSO control GFP is 102% (inactive). The GFP response vs DMSO was 105% (inactive) in test [2] and 99.4% (inactive) in [4]. The percent response of DMSO control in test [3] is 96% (inactive). Also, in test [5], the GFP response, % of DMSO was 106% (inactive). In test [6], this compound had a double positive events of 63.2%. Besides, the vesicle binding response in test [6] was 161% (inactive). For the same compound, the inhibition in [7] is -3.18% (inactive); in [11], -15.4% (inactive); in [15] it was 11% (inactive). For the same compound, the superoxide response (% of plate) in test [8] is 84.9% (inactive). In test [9], the aptamer binding inhibition is 8% (inactive). Also, the response is 17.8% (inactive) in test [10] and 1.51% (inactive) in test [12]. Moreover, in test [13], the binding (% of control) is 102% (inactive). Further, the efflux inhibition (fraction of control) in test [14] is -0.12 (inactive). The differentiation response in test [16] is 0% (inactive).

On to `NC(=O)[C@@H]1[C@@H]2C(=O)N(c3ccc(F)cc3)C(=O)[C@@H]2[C@H]2C=Cc3ccccc3N21`, for which, in [1], the percent of DMSO control GFP is 104% (inactive). Further, the GFP response vs DMSO in test [2] was 105% (inactive); in test [4], 100% (inactive). The percent response of DMSO control in [3] was 112% (inactive). Moreover, the GFP response, % of DMSO in test [5] is 102% (inactive). Besides, in test [6], the double positive events was 63%. Further, in test [6], the vesicle binding response was 126% (inactive). The inhibition is -80.5% (inactive) in [7], -25.9% (inactive) in [11] and -37% (inactive) in test [15]. In addition, the superoxide response (% of plate) in test [8] was 103% (inactive). Also, the aptamer binding inhibition in test [9] is 6% (inactive). For the same compound, the response is 4.67% (inactive) in test [10] and -0.45% (inactive) in test [12]. Further, the binding (% of control) in test [13] is 104% (inactive). The efflux inhibition (fraction of control) in [14] is -0.12 (inactive). Further, the differentiation response in test [16] is 3.45% (inactive).

Regarding `NS(=O)(=O)c1ccc(CCNC(=O)C2CCCN2C(=O)OCc2ccccc2)cc1` (stereo not given), in test [1], the percent of DMSO control GFP was 97.2% (inactive). Further, the GFP response vs DMSO in test [2] is 109% (inactive); in [4], 77.6% (inactive). Moreover, the percent response of DMSO control in test [3] was 112% (inactive). Moreover, the GFP response, % of DMSO in test [5] is 103% (inactive). In addition, in test [6], the double positive events was 52.2%. In addition, in test [6], the vesicle binding response was 214% (inactive). Besides, the inhibition was 1.61% (inactive) in test [7], -5.77% (inactive) in test [11] and 11% (inactive) in test [15]. The superoxide response (% of plate) in test [8] is 110% (inactive). Also, the aptamer binding inhibition in [9] is -8% (inactive). In addition, the values for the response in [10] and in test [12] were -16.9% (inactive) and 2.16% (inactive), respectively. In [13], the binding (% of control) is 104% (inactive). Moreover, in test [14], the efflux inhibition (fraction of control) is 0.19 (inactive). The differentiation response in [16] is 3.28% (inactive).
